Active and inactive are the calls of the source.
Molecular target: NADPH oxidase 2 (Homo sapiens) (UniProt P04839)
Assay: NOX2-dependent H2O2 signal modulators, primary screen, NOX inhibitor project, cell-based, HEK293-NOX2, PMA-stimulated, Amplex Red fluorescence (AID 1159); also: test concentration not given here
Details: 45 min, higher = more signal, called active from +8 up or from −8 down

Sequence of NADPH oxidase 2 (Homo sapiens) (P04839 whole entry, looked up): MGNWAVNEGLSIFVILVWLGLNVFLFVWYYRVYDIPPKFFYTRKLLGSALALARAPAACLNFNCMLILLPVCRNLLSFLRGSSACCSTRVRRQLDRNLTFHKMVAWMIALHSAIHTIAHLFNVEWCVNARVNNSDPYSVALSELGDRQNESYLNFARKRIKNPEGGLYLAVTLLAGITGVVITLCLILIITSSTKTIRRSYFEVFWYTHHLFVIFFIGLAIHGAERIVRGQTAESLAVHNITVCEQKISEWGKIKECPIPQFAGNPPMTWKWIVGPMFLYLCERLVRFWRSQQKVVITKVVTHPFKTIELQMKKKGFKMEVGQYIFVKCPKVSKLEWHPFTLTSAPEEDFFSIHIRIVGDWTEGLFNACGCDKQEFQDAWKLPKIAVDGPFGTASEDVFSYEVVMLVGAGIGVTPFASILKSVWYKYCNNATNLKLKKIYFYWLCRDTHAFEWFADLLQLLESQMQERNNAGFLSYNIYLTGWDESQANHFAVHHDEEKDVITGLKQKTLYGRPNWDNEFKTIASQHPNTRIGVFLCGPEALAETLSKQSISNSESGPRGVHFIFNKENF

z-score, inactive:
C=CCC(OC(C)=O)[C@@H]1[C@@H](N(Cc2cc3ccccc3o2)C(=O)c2ccc(-c3ccccc3)cc2)c2cc(OCCCO)ccc2N1C(=O)Cc1ccc(OC)cc1 (some centres not stated) -0.0713, COCC(=C=CC[C@@H](O)c1ccc(OCCO)cc1)CCO -2.03, CC(C)(C)OC(=O)CC[C@]12N=C(c3ccc(OCCCO)cc3)O[C@H]1c1ccccc1N(Cc1ccccc1)C2=O 3.89, O=C1OCCC/C=C\[C@H]2OC34C=CCN(c5ccc6ccccc6c5)C(=O)[C@H]3N(CCCO)C(=O)[C@@H]4C12 (some centres not stated) 2.08, C=C/C=C/[C@@H]1C(=C)CN([C@@H](Cc2ccccc2)C(=O)OC)[C@H]1[C@@H](O)Cc1ccccc1 0.0619, O=C1NC(=O)C2C1C=CC(C(O)c1ccccn1)N2Nc1ccc(Cl)cc1Cl (configuration not stated) -1.39, CC(C)C[C@@H]1NC(=O)CNC(=O)[C@@]23C(=O)N[C@@H](Cc4ccccc4)C2[C@H](C)[C@@]2(C)O[C@H]2C3/C=C/C/C=C\CNC1=O (some centres not stated) 0.217, CCOC(=O)C1=C[C@@H](c2ccccc2)N(S(=O)(=O)c2ccc(C)cc2)[C@H]1c1ccccc1 -0.395, [N-]=[N+]=NCc1ccccc1C[C@]1(C(=O)N2CCOCC2)COC(c2ccc(OCCCO)cc2)=N1 -3.84, COCCOC(=O)N1C(=O)[C@@]2(c3cc(C#Cc4ccc(OC)cc4)ccc31)[C@H](C(=O)NC[C@H](O)c1ccccc1)[C@H]1C(=O)O[C@H](c3ccccc3)[C@H](c3ccccc3)N1[C@@H]2c1ccc(OCCO)cc1 -0.756, COCCOC(=O)N1C(=O)[C@@]2(c3cc(C#CCC(C(=O)OC)C(=O)OC)ccc31)[C@H](c1ccc(OCCO)cc1)N1[C@H](c3ccccc3)[C@H](c3ccccc3)OC(=O)[C@H]1[C@@H]2C(=O)Nc1nc2ccccc2s1 0.892, COCCOC(=O)N1C(=O)[C@@]2(c3cc(C#CCNC(N)=O)ccc31)[C@H](c1ccc(O)cc1)N1[C@H](c3ccccc3)[C@H](c3ccccc3)OC(=O)[C@H]1[C@@H]2C(=O)N1CCN(c2ncccn2)CC1 1.23, COc1cc(C(O)C2C=CC3C(=O)N(Cc4ccccc4)C(=O)C3N2n2cnnc2)cc(OC)c1OC (configuration not stated) 1.24, CCCCC=C[C@@H](NC(=O)c1ccccc1)c1ccccc1 -0.474, COc1ccc([Si](C)(C)[C@@H]2[C@@H](CC(=O)N3Cc4ccccc4C[C@H]3CO)O[C@]3(C(=O)N(c4ccccc4)c4ccccc43)[C@H]2C)cc1 0.651, CCOC(=O)C1=CCC(c2ccccc2)N(S(=O)(=O)c2ccc([N+](=O)[O-])cc2)C1 (configuration not stated) 0.528, [N-]=[N+]=NCc1ccccc1[C@@H]1OC(c2ccc(OCCCO)cc2)=N[C@]1(Cc1ccccc1N=[N+]=[N-])C(=O)N1CCCCC1 -1.45, C=CCN1C(=O)[C@]2(O[C@H](CCO)[C@@H]([Si](C)(C)c3ccc(OC)cc3)[C@@H]2C)c2cc(N3C(=O)COc4ccccc43)ccc21 0.617, COCCCNC(=O)[C@@]1(c2ccc([N+](=O)[O-])cc2)CC(=O)N(CC23CC4CC(CC(C4)C2)C3)[C@@H]1c1ccc(CO)cc1I 2.08, CC(C)OC(=O)CC(=O)CC(O)c1ccc([N+](=O)[O-])cc1 (configuration not stated) 0.0696, CCOC(=O)C1=CCC(c2ccco2)N(S(=O)(=O)c2ccc(C)cc2)C1 (configuration not stated) -0.176, [N-]=[N+]=Nc1ccccc1[C@@H]1OC(c2ccc(OCCCO)cc2)=N[C@]1(Cc1ccccc1)C(=O)NCc1ccccc1 -2.11, [N-]=[N+]=NCc1ccccc1C[C@@]1(C(=O)N2CCCCC2)N=C(c2ccc(OCCCO)cc2)O[C@@H]1c1ccccc1CN=[N+]=[N-] -1.29, O=C1C2C=CC(C(O)c3ccc(I)cc3)N(Nc3ccccc3)C2C(=O)N1c1ccccc1 (configuration not stated) -1.88, CC(C)C(=C=CC[C@@H](O)c1cccc(OCCO)c1)C[C@@H](O)c1ccccn1 -1.37, COC(=O)[C@@]1(Cc2ccccc2CN=[N+]=[N-])N=C(c2ccc(OCCCO)cc2)O[C@H]1c1ccccc1 -2.19, CCOC(=O)C[C@H]1[C@H](OC(=O)c2cc3ccccc3oc2=O)[C@@H](NC(=O)c2ccc3ccccc3c2)c2cc(OCCCO)ccc2N1C(=O)Cc1ccc(OC)cc1 3.04
